Bioassay records: PubChem BioAssay, several laboratories
EBV LMP1 NFkB: EBV LMP1-driven NF-kappaB luciferase reporter inhibitors, primary screen, cell-based, luminescence, single point | LMP1-induced NF-kappaB luciferase reporter cells | inhibition, % at 12.5 µM | actives 0.69% (n = 350,000); in the data active means inhibition above about 41%; inconclusive means no clear call, values can overlap the other calls
TROY signal inh: inhibitors of TROY-driven NF-kB signaling, primary screen, Q293 LMP1-TROYcd cells, NF-kB luciferase, uHTS | Q293 LMP1-TROYcd NF-kB luciferase reporter, 4 h | inhibition, % at 10 µM | actives 0.98% (n = 360,000) | AID 1347056, 2019;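 active means compounds whose plate-normalised and pattern-corrected inhibition of the luciferase reporter signal at the single screening dose is 50% or more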
HSF-1 act: HSF-1 activators, primary screen, NIH3T3-HGL cells, MG132 stress, luminescence, single point. NIH3T3-HGL HSF-1 luciferase reporter, 8 h; 100% = twice DMSO control signal. activation, % at 9 µM. actives 1.7% (n = 300,000). AID 504408, 2011;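 active means mean replicate activation of at least 50% with a set share of replicates each reaching 50%; inconclusive means only one of those two conditions met; inactive means mean below 50% and too few replicates reaching it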
TWEAK-Fn14 inh: inhibitors of TWEAK-Fn14 signaling, primary screen, luciferase reporter cells, uHTS | TWEAK-stimulated Fn14 reporter cells, luciferase luminescence, 8 h | inhibition, % at 10 µM | actives 2% (n = 360,000); in the data active means inhibition above about 50%
HSP90 refold inh: HSP90 inhibitors, primary screen, cell lysate, luminescence | AID 1789, 2009 | actives 0.91% (n = 290,000) | Rabbit reticulocyte lysate, luciferase refolding luminescence, 3 h | inhibition, % at 5.6 µM;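 active means inhibition above the screen-wide mean plus 3 SD, computed separately per campaign, cut at about 16% in these data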;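 further: inhibitors lower the luminescence because luciferase stays unfolded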
HSF1 inhib: HSF1 inhibitors in luciferase reporter cells, primary screen, cell-based, NIH3T3, luminescence; NIH3T3-HGL HSE-luciferase, MG132-induced, luminescence 8 h; stronger effect = lower value; AID 2098, 2009; activity change, negative = inhibition, % at 7.5 µM (by protocol); actives 0.77% (n = 300,000);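 active means more than half of replicate wells show activity change below -50%, luminescence cut by over half; inconclusive means some wells, but at most half, below -50%; inactive means no replicate well below -50%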;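 further: luciferase reports HSF-1 transcriptional activity via heat shock element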
Hits are given with their value; i = inactive; ? = inconclusive; nt = not tested or not shown. The list is not random: actives were taken first. Their share in the collection is about 4.7%.

SMILES	EBV LMP1 NFkB	TROY signal inh	HSF-1 act	TWEAK-Fn14 inh	HSP90 refold inh	HSF1 inhib
COc1ccc(N(CC(=O)Nc2cccc(C)c2)S(=O)(=O)c2c(C)noc2C)cc1	i	i	i	i	i	-69
CCC(=O)Nc1cccc(NC(=S)NC(=O)c2ccccc2)c1	i	i	53.7	i	i	i
COc1ccc(-c2cn3c(C)c(C(=O)NC(C)(C)C)sc3n2)cc1	i	i	i	i	44.5	i
COc1ccccc1-c1cc(C(=O)NC(C)C)no1	i	i	54.0	i	i	i
COc1cccc2cc(C(=O)C3=C(O)C(=O)N(CCN(C)C)C3c3ccc(Cl)cc3)oc12 (stereo not given)	i	i	i	60.2	i	i
COc1ccc(-n2c(Cc3cccn3C)nnc2SCC(=O)Nc2ccc(Cl)cc2)cc1	i	i	i	50.4	i	i
CCOC(=O)C1(C)CCCCCN1C(=O)c1ccc(N(C)C)cc1 (stereo not given)	nt	i	nt	i	nt	nt
CCOc1ccc(N(CC(=O)OC)S(=O)(=O)c2ccc3c(c2)n(C)c(=O)c(=O)n3C)cc1	i	i	i	80	i	i
CC(C)C[C@H]1CNC(=S)N1C[C@H]1CCCN1C[C@H](Cc1ccc(O)cc1)N1C[C@H](Cc2ccc(O)cc2)N(CC2CCCCCC2)C1=S	nt	i	nt	59.8	nt	nt
CSc1ccccc1NC(=O)CN1CCCCC1C (stereo not given)	55	i	i	i	i	i
CCOc1ccc(NC(=O)c2ccc(F)c(S(=O)(=O)N3CCN(c4ccccn4)CC3)c2)cc1	i	i	i	i	i	i
O=C1CCCC[C@@H](CO)[C@H](O)C[C@H](c2ccccc2)O1	nt	i	nt	i	nt	nt
Cc1cc2ccccn2c1C(=O)c1ccc(N/N=C/c2ccc(C(=O)O)cc2)c([N+](=O)[O-])c1	i	i	nt	i	i	nt
CCOC(=O)C1CCCN(C(=O)c2sc(-c3ccccc3)nc2C)CC1 (stereo not given)	nt	i	nt	i	nt	nt
CCOc1ccc(-n2c(=S)sc3c(=O)[nH]c(SCC(=O)NC(C)CC)nc32)cc1 (stereo not given)	i	i	72	i	i	i
COc1ccc(NC(=O)Cn2c(=O)oc3cc(S(=O)(=O)N4CCCC4)ccc32)c(OC)c1	i	i	i	i	i	i
O=C1C=C(c2cc3ccccc3s2)CCC1	51	i	i	i	nt	i
CCC(=O)Nc1cccc(C(=O)/C=C/c2ccc(F)cc2)c1	i	i	74.6	71.6	i	i
COc1ccc(CCNC(=O)COC(=O)C23CC4CC(CC(C4)C2)C3)cc1	i	i	i	i	i	i
Cc1noc(C)c1Cn1c(C)c(C(=O)NCc2ccc3c(c2)OCCO3)sc1=O	nt	i	nt	i	nt	nt
CC1(C)Cc2c(sc(NC(=O)c3ccc4ncsc4c3)c2C(N)=O)C(C)(C)N1	i	i	i	i	i	-52.8
O=C(c1ccco1)N1CCN(C2=NS(=O)(=O)c3ccccc32)CC1	i	nt	i	86	i	i
N#CCC(=O)Nc1nc(-c2ccc3c(c2)OCCO3)cs1	i	i	i	i	i	i
Cc1ccccc1Cn1ccc(-c2ccc3c(c2)OCO3)n1	i	i	i	i	i	i
Cc1ccc(C(=O)C2C(=O)C3CCC2C3)cc1 (stereo not given)	nt	i	nt	63.4	nt	nt
SMILES	EBV LMP1 NFkB	TROY signal inh	HSF-1 act	TWEAK-Fn14 inh	HSP90 refold inh	HSF1 inhib
COC(=O)c1ccc(NC(=O)c2ccccc2C(=O)Nc2ccc(C(=O)OC)cc2)cc1	i	i	i	i	nt	i
CC(C)(C)n1nc2c(c1NC(=O)c1ccc(Cl)c([N+](=O)[O-])c1)CS(=O)(=O)C2	i	i	i	53.9	i	i
COC(=O)N1C(=O)[C@@](c2ccc(OC)cc2)(C(C)C)N1C(=O)OC	i	i	i	56.8	i	i
COC(=O)[C@]12CCCCC=C1N(CCC1=CCCCC1)C(=O)[C@H](CC(=O)N1CCN(C(=O)c3ccco3)CC1)C2	nt	i	nt	i	nt	nt
Cc1ccc(F)c(S(=O)(=O)NC(=O)C2(C)CCN2C(=O)Cc2cc(F)ccc2F)c1 (stereo not given)	nt	i	nt	i	nt	nt
Cc1cc(=O)n2[nH]c(=O)c(N=Nc3ccccc3)c2[nH]1	i	i	i	i	i	-64.3
Cc1cc2cc(CCNC(=O)C(=O)c3c[nH]c4ccccc34)c(=O)[nH]c2cc1C	i	i	i	i	i	-62.7
O=C(c1ccccc1)c1cc2ccccc2o1	i	i	54.2	i	i	i
CC(=O)[C@@]1(O)CC[C@H]2[C@@H]3CCC4=CC(=O)CC[C@]4(C)[C@H]3[C@@H](O)C[C@@]21C	56	i	i	i	i	i
CCOc1ccc(N2CC(C(=O)Nc3cccc(S(=O)(=O)N4CCOCC4)c3)CC2=O)cc1 (stereo not given)	i	i	nt	i	nt	nt
CSc1ccc(Cn2c(C)c(C(=O)NCc3ccc4c(c3)OCCO4)sc2=O)cc1	nt	i	nt	i	nt	nt
S=C(c1ccc(-c2ccc(Cl)c(Cl)c2)o1)N1CCOCC1	i	i	59.0	i	i	i
O=C(COC(=O)c1ccc2[nH]c3c(c2c1)CCCC3)Nc1ccccc1Cl	i	i	i	i	i	i
O=C(O)c1ccc(CSc2nnc(-c3ccccc3Br)o2)cc1	i	i	i	i	i	i
CN(c1ccccc1)S(=O)(=O)c1cccc(NC(=O)c2ccc3ncsc3c2)c1	i	62.8	i	76.1	i	i
CCCS(=O)(=O)c1ncc(Cl)c(C(=O)Nc2ccc(S(=O)(=O)Nc3ncccn3)cc2)n1	i	i	i	i	i	i
NC(=S)n1[nH]c(-c2ccc([N+](=O)[O-])cc2)c(N=Nc2cccc(Cl)c2)c1=O	i	55.7	i	71.8	i	i
Cc1ccc(S(=O)(=O)N(C)C[C@@H]2Oc3ncc(C#CCC(C)C)cc3C(=O)N([C@H](C)CO)C[C@H]2C)cc1	i	i	nt	i	nt	nt
CSc1ncccc1C(=O)N1CCC1(C)C(=O)NC(C)C (stereo not given)	nt	i	nt	i	nt	nt
CCCS(=O)(=O)NC(=O)C1(C)CCN(C(=O)/C=C/c2ccccc2)C1 (stereo not given)	nt	i	nt	i	nt	nt
CC(=O)c1cccc(NC(=O)C2Cc3c(-c4ccccc4Oc4ccccc4)ccnc3O2)c1 (stereo not given)	nt	i	nt	51	nt	nt
O=C(N/N=C/c1ccc(N2CCOCC2)s1)c1ccc(O)cc1	i	i	nt	i	nt	nt
Cc1ccc(C2Nc3ccc4ccccc4c3C3=C2C(=O)CC(C)(C)C3)o1 (stereo not given)	i	i	86	i	i	i
COc1cc(/C=C2\CCC/C(=C\c3ccc(O)c(OC)c3)C2=O)ccc1O	i	i	113.7	85.1	i	i
O=C(CC[C@H]1O[C@@H](n2ccc(=O)[nH]c2=O)[C@H](O)[C@@H]1O)NCc1ccccc1	nt	i	nt	i	nt	nt
CSc1ccccc1C(=O)Nc1nc2ccccc2[nH]1	i	i	i	i	i	i
CC(C)(C)n1nnnc1C(c1cc2ccccc2o1)N1CCOCC1 (stereo not given)	nt	i	nt	i	nt	nt
CC(=O)c1cccc(NC(=O)C2Cc3c(-c4cccc(F)c4)ccnc3O2)c1 (stereo not given)	nt	i	nt	i	nt	nt
Cc1noc(C)c1-c1ccc(C(=O)Nc2ccccc2)c2occc12	nt	i	nt	i	nt	nt
COC(=O)c1c(NC(=O)C2COc3ccccc3O2)sc2c1CCN(C(C)=O)C2 (stereo not given)	i	i	i	55.0	i	i
